# Screening data: PubChem BioAssay, National Center for Advancing Translational Sciences (NCATS)
# Giardia FBPA inh – qHTS Assay for Inhibitors of Fructose-1,6-bisphosphate Aldolase from Giardia Lamblia; purified Giardia FBPA; A8B2U2; Potency, µM (titrated, usually from 59.6 µM), inactives show at the top dose activity, negative = inhibition, hits mostly inhibitors; hit rate 0.71% among 290,000; also: potency is read from the fitted curve at half-maximal effect; % is scaled to controls: 0 for no effect and ±100 for the full control effect; nearly all actives have a fitted effect of over 55% in size
#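 40 nM FBPA preincubated 10 min at RT with compound (up to 57.5 uM final), then substrate plus GAPDH/TPI/NAD/arsenate coupling and diaphorase/resazurin added. Fluorescence read after 20 min at RT, 525/598 nm.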
# CHX counter – Cycloheximide Counterscreen for Small Molecule Inhibitors of Shiga Toxin; hit rate 12% among 300,000; cell reporter, cycloheximide protein synthesis inhibition counterscreen; max response, %; in the data active = max response mostly above about 13%, no sharp cut-off; inactive = mostly below about 14%; also: read at 38.3 µM for the half of the compounds with a filed dose; 0% is about no effect
# LmPK inh – qHTS Assay for Inhibitors of Leishmania Mexicana Pyruvate Kinase (LmPK) | purified LmPK, Kinase-Glo ATP luminescence, 1 h | Potency, µM (doses to about 57.5 µM), for the others: at the highest dose activity change, negative = inhibition, usual class: inhibitors | hit rate 0.37% among 290,000 | AID 1721, 2009; also: potency is read from the fitted curve at half-maximal effect; % is scaled to controls: 0 for no effect and ±100 for the full control effect
# Target sequence (Q27686 whole entry, looked up): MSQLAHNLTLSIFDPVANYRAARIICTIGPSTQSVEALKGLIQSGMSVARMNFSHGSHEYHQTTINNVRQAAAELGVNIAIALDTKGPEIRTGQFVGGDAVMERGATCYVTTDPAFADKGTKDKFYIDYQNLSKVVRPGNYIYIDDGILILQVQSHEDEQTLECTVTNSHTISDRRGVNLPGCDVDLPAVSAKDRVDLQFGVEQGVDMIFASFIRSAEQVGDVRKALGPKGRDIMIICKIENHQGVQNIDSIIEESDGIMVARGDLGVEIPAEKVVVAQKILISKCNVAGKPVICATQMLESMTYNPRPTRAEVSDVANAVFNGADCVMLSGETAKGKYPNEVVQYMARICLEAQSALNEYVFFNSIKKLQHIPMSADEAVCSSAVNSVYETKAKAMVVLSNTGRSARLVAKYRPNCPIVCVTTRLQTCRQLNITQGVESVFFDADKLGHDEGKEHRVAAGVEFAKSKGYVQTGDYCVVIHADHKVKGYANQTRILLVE
#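 0.1 nM LmPK, 0.5 mM PEP, 0.1 mM ADP; 50 mM imidazole pH 7.2, 7 mM MgCl2, 50 mM KCl; 1 h RT. Kinase-Glo luminescence readout, normalized to no-enzyme (full inhibition) and uninhibited wells.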
# Tb PYK inh – qHTS of Trypanosoma Brucei Inhibitors; pyruvate kinase (Trypanosoma brucei), Q57TT1; TbPYK enzyme, Kinase-Glo Plus ATP luminescence, 45 min; Potency, µM (highest dose often 76.8 µM), for the others: at the highest dose activity, negative = inhibition, actives largely listed as inhibitors; hit rate 0.12% among 410,000; AID 624173, 2012; also: potency is read from the fitted curve at half-maximal effect; % is scaled to controls: 0 for no effect and ±100 for the full control effect; nearly all actives have a fitted effect of over 50% in size
#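 TbPYK + substrate in 50 mM TEA pH 7.2, 100 mM KCl, 10 mM MgCl2, 0.05% BSA, 0.01% Tween-20; cpd pinned; ADP 130 uM final; 45 min RT; Kinase-Glo Plus 10 min; luminescence endpoint.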
# Sm TGR block – qHTS Assay for the Inhibitors of Schistosoma Mansoni Peroxiredoxins. AID 485364, 2010. Schistosoma mansoni thioredoxin glutathione reductase (TGR), Q962Y6. purified TGR, DTNB reduction, TNB absorbance 405 nm. Potency, µM (top dose mostly 114 µM), without a hit: at the highest dose activity change, negative = inhibition, actives largely listed as inhibitors. hit rate 3% among 360,000; also: potency is read from the fitted curve at half-maximal effect; % is scaled to controls: 0 for no effect and ±100 for the full control effect; nearly all actives have a fitted effect of over 60% in size
#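 TGR 20 nM + NADPH 100 uM (dispensed conc.), cpd preinc 15 min RT; start with NADPH (500 uM addition) then DTNB (15 mM addition). Kinetic TNB absorbance, 405 nm filter. Four-parameter Hill fit across titration.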
# Shiga inhibitor – A qHTS for Small Molecule Inhibitors of Shiga Toxin; Vero cells, Shiga toxin protein synthesis inhibition reporter; inhibition, % at 38.7 µM; hit rate 9.2% among 290,000; AID 2315, 2010; in the data active = inhibition mostly above about 28%, no sharp cut-off; inactive = mostly below about 43%; also: 0% is about no effect
# Numbers without * were called inactive; ? = inconclusive; . = no result given. This is one part of a sample in which hits are shown more often than they occur. Unless noted, calls follow the shape of the dose curve; as a rule, active = well fitted curve in the direction sought with a large enough effect; inconclusive = small, poorly fitted or top-dose-only effect, or another doubt; inactive = no such curve, though single readings can be large; an effect the other way counts as inactive or inconclusive.
SMILES,Giardia FBPA inh,CHX counter,LmPK inh,Tb PYK inh,Sm TGR block,Shiga inhibitor
CCc1ccccc1NC(=S)N(Cc1ccco1)C(C)c1cccs1 (stereo not drawn),-3.2%,9.7,10.1%,-3.8%,0.2%,-3.1
Cc1cc2c(cc(C(=O)OC(C(=O)NCC3CCCO3)C(C)C)n2C)o1 (stereo not drawn),-2.8%,15.1*,-8.7%,-9.9%,1.0%,34.3
COc1ncc2nc(-c3cc(F)cc(F)c3)c(=O)n(CCC#N)c2n1,2.6%,.,.,3.0%,.,.
Cc1cccn2c(=O)c3cc(C#N)c(=NC(=O)c4ccco4)n(Cc4ccco4)c3nc12,-3.4%,-2.7,0.2%,-2.1%,?,-1.5
COc1cccc(NS(=O)(=O)NC(=O)c2c(C)[nH]c3ccccc23)c1,2.9%,30.9*,5.9%,4.9%,2.8%,30.5*
Cc1ccc(CN2CCNC(=O)C2CC(=O)O)o1 (stereo not drawn),-7.6%,-2.8,3.9%,-2.0%,44.7µM*,-6.3
O=C(Nc1nc2ccccc2[nH]1)C1CC(=O)N(c2ccc3c(c2)OCCO3)C1 (stereo not drawn),-7.3%,28.2*,5.0%,-2.1%,-3.5%,41.6
COc1ccc(/C=C\c2onc(C)c2S(=O)(=O)N2CCC(C(=O)Nc3ccc(F)cc3F)CC2)cc1,.,.,.,2.1%,-0.8%,.
COc1ccc(NC(=O)C2c3ccccc3OCC(=O)N2C2CC2)cc1 (stereo not drawn),.,.,.,0.6%,.,.
N#C/C(=C\c1ccc(F)c(F)c1)C(=O)NC1CCCCC1,4.0%,-0.7,6.1%,-12.6%,-2.7%,-13.1
CCOc1ccc(C2OC34CCCCC3C(C#N)(C#N)C2(C#N)C(=N)O4)cc1OC (stereo not drawn),?,5.6,11.6%,-4.2%,50.1µM*,10.2
Cc1csc2ncnc(NCCc3ccccn3)c12,-15.4%,5.1,-6.9%,4.1%,-0.5%,-19.1
COc1cccc(CNC(=O)CN2C(=O)CCn3nc(-c4cn(C)c5ccccc45)cc32)c1OC,.,.,.,-2.7%,15.8µM*,.
CC1(C)Cc2c(cnn2-c2ccc(F)cc2)C(NC(=O)C(C)(C)O)C1 (stereo not drawn),2.3%,-3.5,-1.6%,0.3%,11.4%,-10.5
CC(C)n1c(-c2ccc(C(C)(C)C)cc2)n[nH]c1=S,-0.6%,-4.5,8.91µM*,?,0.8%,-4.4
O=C(COc1ccccc1)Nc1nc2cc3c(cc2s1)OCCO3,-19.1%,28.4*,-11.0%,-4.2%,7.1%,19.1
O=C(Cc1ccc(-c2ccccc2)cc1)Nc1ccccc1,14.3%,21.5*,-4.8%,-1.4%,5.5%,21.4
N#CCCCSc1ncccc1-c1nc2ccccc2[nH]1,-14.5%,28.0*,2.6%,-4.5%,-24.2%,73.7
CCc1ccc(/C(C)=N/Nc2cc(Cl)nc(C)n2)cc1,-1.8%,-0.9,-0.2%,2.3%,-12.8%,12.7
OCCNCc1cccc2ccccc12,-9.2%,3.2,0.2%,0.1%,6.0%,-8.5
Cc1[nH]n(-c2ccc(Cl)cc2)c(=O)c1/C=N/c1nnc(-c2ccccc2)s1,13.1%,3.3,?,-14.8%,-1.1%,-4.2
Cc1nc(NC(=O)c2ccc(Br)o2)ccc1Br,12.6%,36.1*,-4.8%,3.3%,-0.1%,63.1*
CCOc1ccc(/C=N/Nc2ccc(Cl)nn2)c(O)c1,7.7%,7.1,0.9%,-2.6%,-0.8%,58.4*
COc1ccc2c(c1)C(=NN)c1cc(OC)ccc1-2,.,45.4*,3.8%,-15.7%,0.9%,84.9
C=CCn1c(O)c(C(C)=NCCN2CCCCC2)c(=O)[nH]c1=O,-3.1%,-2.8,10.2%,0.3%,14.1µM*,-15.7
c1ccc2c(c1)CCN(c1nc3ccccc3n3cnnc13)C2,?,-2.0,3.1%,-8.0%,-21.5%,-6.0
c1ccc2nc(-c3nc4ccccc4o3)ccc2c1,-10.8%,6.0,3.16µM*,?,-6.3%,9.8
Cc1ccc(C2Nc3ccccc3NC3=C2C(=O)CC(C)(C)C3)c(O)c1 (stereo not drawn),-1.8%,14.2*,-2.0%,2.1%,-7.1%,30.3
COc1cccc2cc(C(=O)C3=C(O)C(=O)N(c4cc(C)on4)C3c3cccs3)oc12 (stereo not drawn),?,9.1,1.8%,-4.7%,28.2µM*,25.7
COC(=O)Nc1nc2ccccc2[nH]1,.,.,.,-8.6%,.,.
